# Measurements reported in PubChem BioAssay AID1942 (Johns Hopkins Ion Channel Center, 2009).
# Hit rate of the full screen: of about 2,400 compounds, about 580 (24%) were called active. These entries were drawn from the full list. A number with no mark means an inactive call.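 How the source made its calls: active means activity change at or above the mean plus 3 SD of buffer wells without dofetilide, per plate; inactive means the rest.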
# Biological target: Potassium voltage-gated channel subfamily KQT member 2 (Rattus norvegicus) (UniProt O88943)
# Sequence (O88943 whole entry, looked up): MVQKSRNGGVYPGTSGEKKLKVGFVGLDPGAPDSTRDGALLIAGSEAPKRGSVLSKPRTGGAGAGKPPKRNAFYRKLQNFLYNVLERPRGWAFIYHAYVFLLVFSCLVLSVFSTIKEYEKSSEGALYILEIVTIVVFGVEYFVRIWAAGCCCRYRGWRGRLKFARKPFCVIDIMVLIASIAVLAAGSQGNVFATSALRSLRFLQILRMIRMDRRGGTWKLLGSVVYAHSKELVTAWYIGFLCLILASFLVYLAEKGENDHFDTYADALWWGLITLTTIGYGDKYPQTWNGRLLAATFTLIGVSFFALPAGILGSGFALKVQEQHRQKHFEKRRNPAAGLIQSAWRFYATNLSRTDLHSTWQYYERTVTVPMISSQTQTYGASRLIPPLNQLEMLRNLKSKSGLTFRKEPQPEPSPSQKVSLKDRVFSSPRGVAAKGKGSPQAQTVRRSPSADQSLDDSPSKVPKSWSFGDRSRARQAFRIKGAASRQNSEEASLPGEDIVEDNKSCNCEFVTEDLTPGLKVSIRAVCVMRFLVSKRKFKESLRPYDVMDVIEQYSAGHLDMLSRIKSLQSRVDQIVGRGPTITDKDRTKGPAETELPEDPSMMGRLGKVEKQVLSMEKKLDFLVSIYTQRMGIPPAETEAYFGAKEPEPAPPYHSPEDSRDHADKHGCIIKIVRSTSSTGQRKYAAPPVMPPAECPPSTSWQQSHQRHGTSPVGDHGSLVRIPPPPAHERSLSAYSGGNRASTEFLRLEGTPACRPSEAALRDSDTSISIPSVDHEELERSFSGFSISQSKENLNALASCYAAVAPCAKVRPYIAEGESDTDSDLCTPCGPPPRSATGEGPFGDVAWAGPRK
# Experiment: rat KCNQ2 channel activation by compounds alone, confirmation, counter-screen for hERG block protector project, cell-based, CHO, FluxOR thallium flux (AID 1942);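 further: normalized value minus buffer-control mean plus three SD of buffer wells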
# Conditions: CHO-KCNQ2 cells, FluxOR thallium flux fluorescence; at 10 µM; hits give high values
row,SMILES,"activity change, less the hit threshold"
1,CN(C)NC(=O)C(NC(=O)c1ccc(N)cc1)C12CC3CC(CC(C3)C1)C2 (configuration not stated),-13.9%
2,Cc1ccc(C(=O)NC(=S)N(C)Cc2ccccc2)cc1,7.1% (active)
3,O=C1CN(C(=O)COc2ccccc2F)c2ccccc2N1,-18.7%
4,Cc1ccccc1OCC(=O)NNC(=O)c1ccc2c(=O)n3c(nc2c1)CCC3,-15.4%
5,Cc1ccc(/C=N/Nc2ccc(C(=O)O)cc2)o1,-9.1%
6,CCOc1ccc(NC(=O)C2C(C(=O)O)C3(Cl)C(Cl)=C(Cl)C2(Cl)C3(Cl)Cl)cc1 (configuration not stated),-15.5%
7,COc1ccc(-c2nn(-c3ccccc3)cc2C(=O)Nc2cccc(C(=O)O)c2)cc1[N+](=O)[O-],-18.7%
8,Cn1c(O)c(N=NC(=S)Nc2ccccc2F)c2cc(S(=O)(=O)N3CCOCC3)ccc21,-19.7%
9,CCCOc1ccc(C2NC(=S)NC(c3ccccc3)=C2C(=O)Nc2ccc(C)cc2)cc1OC (configuration not stated),-6.2%
10,CC(C)(C)c1ccc(C(=O)NC(=S)Nc2nc3c(s2)CCCC3)cc1,10% (active)
11,Oc1c(N=NC(=S)Nc2ccccc2F)c2ccccc2n1Cc1ccccc1,-9.8%
12,COc1cccc(/C=N/Nc2nc3ccccc3[nH]2)c1O,-3.2%
13,CCOC(=O)N1CCN(c2c(-c3ccc(C)c(C)c3)c(=O)c2=O)CC1,-10.9%
14,O=C(COc1ccccc1Cl)NC(=S)Nc1ccccc1N1CCCC1,-15.7%
15,Cc1cc(-c2nnc(SCC(=O)Nc3ccc(C(F)(F)F)cc3)n2C)no1,-23.1%
16,COc1ccc(NC(=O)CN2C(=O)S/C(=C/c3cccn3-c3ccc(C(=O)O)cc3)C2=O)cc1,-22.6%
17,Cc1ccc(/C=C(\NC(=O)c2ccccc2)C(=O)N2CCCCC2)cc1,-24.3%
18,CC12CCC(C/C1=N\N=C1\NC(=O)/C(=C\c3ccc(Cl)cc3)S1)C2(C)C (configuration not stated),4.4% (active)
19,Cc1nonc1OCCNc1ccc([N+](=O)[O-])cc1,-8.5%
20,Cc1cc(NC(=O)CCCn2cnc([N+](=O)[O-])n2)no1,-14.3%
21,COc1ccccc1NC(=S)N1CCCc2ccccc21,-23.2%

row,SMILES,"activity change, less the hit threshold"
1,CC(NC(=S)NC1CCCCC1)c1ccccc1 (configuration not stated),6.9% (active)
2,Cc1cc(=O)[nH]c(SCC(=O)Nc2ccccc2C#N)c1C#N,-14.5%
3,O=C(Nc1ccc(Oc2cccnc2)cc1)c1cccc([N+](=O)[O-])c1,-14.1%
4,Cc1cccc(OCC(=O)NC(=S)N2CCCc3ccccc32)c1,-23.9%
5,O=c1oc2ccccc2c2c1nc(C(F)(F)F)n2-c1ccccc1,-18.1%
6,c1ccc(Oc2cccc(OCCn3cncn3)c2)cc1,-14.9%
7,CCCCOC(=S)NC(=O)c1sc2ccccc2c1Cl,71.2% (active)
8,CC(C)(C)OC(=O)N1CCC2(CC1)Oc1ccc(Cl)cc1C(=O)C21CC(c2ccc(Cl)cc2)=NO1 (configuration not stated),-20.7%
9,CC1CC(C)CN(CCCNC(=O)Cc2c(C(=O)O)[nH]c3ccccc23)C1 (configuration not stated),-14.9%
10,O=c1c2ccc(Cl)cc2nc(-c2cccc(C(F)(F)F)c2)n1O,118% (active)
11,C=CCn1c(SCc2ccc(C(=O)O)cc2)nc2sc(C)c(C)c2c1=O,46.6% (active)
12,Cc1cc(F)c(F)c(C(=O)N2CCOCC2)c1,-20.6%
13,Cc1ccc(C)c(/C=C/C(=O)c2ccccc(=O)c2O)c1,29.3% (active)
14,Cc1cccc(C(=O)NC(=S)N(C)C2CCCCC2)c1,18.5% (active)
15,NC(=O)c1nsc(C(=O)N(CC(=O)NCc2ccccc2)c2ccc(F)cc2)c1N,-23.6%
16,COC(=O)c1cc(S(=O)(=O)NCC2CCN(Cc3cc(C)ccc3C)CC2)c[nH]1,-11.5%
17,Cc1cc(C)c(S(=O)(=O)c2ccccc2)c(OC(=O)c2c(F)cccc2Cl)n1,-22%
18,Cc1ccc(C)c(Cn2c(O)c(N=NC(=S)Nc3ccccc3F)c3ccccc32)c1,-11.3%
19,Nc1cccc2c1C(=O)N(CC(=O)NC13CC4CC(CC(C4)C1)C3)C2=O,-18.4%
20,O=c1c(-c2ccccc2)[n+]([O-])c2ccccc2n1O,-16.2%
21,COCC1CCCN(C(=O)c2ccc3oc(C(C)C)nc3c2)C1 (configuration not stated),-11.7%

row,SMILES,"activity change, less the hit threshold"
1,COC(=O)n1c(=S)oc2cc(Cl)ccc21,-10%
2,O=[N+]([O-])c1ccc(O)c2ncccc12,22.1% (active)
3,Cc1ccc(CCNC(=O)c2cccc(NC3=NC4CS(=O)(=O)CC4S3)c2)cc1 (configuration not stated),-10.3%
4,Cc1nnc(C)n1/N=C/c1cc(Br)cc(Br)c1O,17.8% (active)
5,CCc1cc2cc(C)cc(C)c2[nH]c1=S,2.1% (active)
6,Nc1cccc(Oc2cnccn2)c1,-17.9%
7,O=C(Nc1nc2c(F)cc(F)cc2s1)C1COc2ccccc2O1 (configuration not stated),-25.7%
8,Cc1cc(-c2csc3nc[nH]c(=S)c23)cc(C)c1C,33.7% (active)
9,CCOC(=O)c1c(NC(=O)CN2CCN(C(=O)c3ccco3)CC2)sc2c1CCCC2,17.6% (active)
10,COC(=O)CNc1nc(Cl)nc(Nc2ccc(C)cc2)n1,-22.2%
11,O=C(COc1ccccc1)Nc1ccc(F)cc1,-28.9%
12,NC(=O)Cn1c2[n+](c3ccccc31)CC(O)CS2 (configuration not stated),-19.2%
13,O=C1CC(c2ccco2)CC2=C1C1c3ccccc3C(=O)N1c1ccccc1N2 (configuration not stated),-4.8%
14,Fc1ccc2c(c1)C(c1ccncc1)=NNC(c1cccnc1)=N2,-6.5%
15,COC(=O)CCn1[nH]c(=O)c2ccccc2c1=O,-15.8%
16,CC(C)C(=O)Nc1cccc(C(=O)Nc2ccccc2C(=O)O)c1,-17.8%
17,O=C(NCC1CCCCC1)c1cccnc1Cl,-17.7%
18,Cc1cc(Cl)c(S(=O)(=O)N2CCSCC2)cc1OCC(=O)NC1CCCCC1,57.4% (active)
19,O=C(CSc1nc(-c2ccccc2)nc2ccc(F)cc12)Nc1cccc(C(=O)O)c1,-4.9%
20,CSc1ccccc1NC(=S)NCc1ccc(Cl)cc1,-17.2%
